This note sets out measurements from PubChem BioAssay (Tox21).

Assay [1] is described as follows: qHTS assay to identify small molecule antagonists of the glucocorticoid receptor (GR) signaling pathway - cell viability counter screen (AID 720693). Also: nearly all actives have a fitted effect of over 55% in size. Also: potency is read from the fitted curve at half-maximal effect. On the technique in general: qHTS replaces the single test concentration by a dilution series.
Assay [2] can be described thus: qHTS assay for identifying genotoxic compounds that show differential cytotoxicity against isogenic chicken DT40 cell lines with known DNA damage response pathways - Rad54/Ku70 mutant cell line (AID 743015). Also: nearly all actives have a fitted effect of over 60% in size. Also: potency is read from the fitted curve at half-maximal effect.
Assay [3] can be described thus: qHTS assay to identify small molecule antagonists of the androgen receptor (AR) signaling pathway - cell viability counter screen (AID 743033; also: nearly all actives have a fitted effect of over 45% in size; also: potency is read from the fitted curve at half-maximal effect).
Assay [4] in a line: qHTS assay to identify small molecule antagonists of the androgen receptor (AR) signaling pathway using the MDA cell line - cell viability counter screen (AID 743041; also: % is scaled to controls: 0 for no effect and ±100 for the full control effect; nearly all actives have a fitted effect of over 45% in size). In short, it runs like this: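 MDA-kb2 AR-luc cells (MMTV-luciferase, AR/GR responsive) treated with compounds plus R1881 agonist for 16 h at 37C. CellTiter-Fluor added at 15.5 h; fluorescence read after 30 min in the same wells.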

The nature of assay [5]: qHTS assay to identify small molecule antagonists of the thyroid receptor (TR) signaling pathway - cell viability counter screen (AID 743064). Also: nearly all actives have a fitted effect of over 50% in size. Also: potency is read from the fitted curve at half-maximal effect. In short, it runs like this: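 GH3.TRE-Luc rat pituitary cells carrying a TRE-luciferase reporter were treated with compound plus 1 nM T3 (final) for 23.5 h at 37 °C. Viability was then read in the same wells by CellTiter-Fluor fluorescence after a further 30 min.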

Assay [6] deals with thyroid hormone receptor (rat, GH3 cells). The experiment in a line: qHTS assay to identify small molecule agonists of the thyroid receptor (TR) signaling pathway (AID 743066; calls by dose curve; also: % is scaled to controls: 0 for no effect and ±100 for the full control effect).
The target of assay [7] is Estrogen receptor (Homo sapiens) (UniProt P03372). Kind of assay: qHTS assay to identify small molecule antagonists of the estrogen receptor alpha (ER-alpha) signaling pathway (AID 743069; active = well fitted curve in the direction sought with a large enough effect in the signal ratio in the repeat runs, not every such curve was filed as active; the % refers to the signal ratio; also: % is scaled to controls: 0 for no effect and ±100 for the full control effect). In short, it runs like this: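 HEK293 ER-alpha-UAS-bla GripTite cells, held overnight in 2% charcoal-stripped FBS, 5,000 cells/well, preincubated 4 h, then compound plus 17beta-estradiol for 18 h at 37C. Beta-lactamase read by LiveBLAzer B/G FRET substrate, 2 h at room temperature.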

Assay [8] in a line: qHTS assay to identify small molecule antagonists of the estrogen receptor alpha (ER-alpha) signaling pathway - cell viability counter screen (AID 743074; calls by dose curve;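 also: HEK293 cells carrying ER-alpha-UAS-bla reporter stimulated with 17beta-estradiol; nearly all actives have a fitted effect of over 45% in size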; also: potency is read from the fitted curve at half-maximal effect).
The target in assay [9] is Estrogen receptor (Homo sapiens) (UniProt P03372). The experiment in a line: qHTS assay to identify small molecule agonists of the estrogen receptor alpha (ER-alpha) signaling pathway (AID 743075; calls by dose curve; also: % is scaled to controls: 0 for no effect and ±100 for the full control effect).
Assay [10] has the same target. Kind of assay: qHTS assay to identify small molecule agonists of the estrogen receptor alpha (ER-alpha) signaling pathway using the BG1 cell line (AID 743079). Also: nearly all actives have a fitted effect of over 20% in size. Also: potency is read from the fitted curve at half-maximal effect. The note with it: BG1Luc4E2 cells, ERE-luciferase agonist, 22 h; activation: at 70.3 µM (top of the series) unless noted.
Assay [11] is described as follows: qHTS assay to identify small molecule antagonists of the estrogen receptor alpha (ER-alpha) signaling pathway using the BG1 cell line (AID 743080; calls by dose curve;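 also: BG1 cells stimulated with 17beta-estradiol alongside compound; % is scaled to controls: 0 for no effect and ±100 for the full control effect; nearly all actives have a fitted effect of over 25% in size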). In short, it runs like this: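 BG1-Luc-4E2 cells (endogenous full-length ER-alpha, stable 4×ERE-luciferase) were starved 5 days in phenol-red-free medium with 10% charcoal-stripped FBS, plated 24 h, then given compound plus 17beta-estradiol for 21.5 h at 37 C; ONE-Glo luminescence read after 30 min.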

Assay [12] is described as follows: qHTS assay to identify small molecule antagonists of the estrogen receptor alpha (ER-alpha) signaling pathway using the BG1 cell line - cell viability counter screen (AID 743081).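 Also: compound given together with 17beta-estradiol as the ER stimulus; nearly all actives have a fitted effect of over 45% in size.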 Also: potency is read from the fitted curve at half-maximal effect.
In assay [13] the target is Aromatase (Homo sapiens) (UniProt P11511). The experiment in a line: qHTS assay to identify aromatase inhibitors (AID 743083). Also: nearly all actives have a fitted effect of over 55% in size. Also: potency is read from the fitted curve at half-maximal effect.
Assay [14] in a line: qHTS assay for identifying genotoxic compounds that show differential cytotoxicity against isogenic chicken DT40 cell lines with known DNA damage response pathways - wild type cell line (AID 743012). Also: nearly all actives have a fitted effect of over 60% in size. Also: potency is read from the fitted curve at half-maximal effect. In short, it runs like this:
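Wild-type DT40 cells (300/well) exposed to compounds for 40 hours at 37 C/5% CO2. Viability read by CellTiter-Glo luminescence after 30 min at room temperature.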

A short description of assay [15]: qHTS assay for identifying genotoxic compounds that show differential cytotoxicity against isogenic chicken DT40 cell lines with known DNA damage response pathways - Rev3 mutant cell line (AID 743014). Also: nearly all actives have a fitted effect of over 55% in size. Also: potency is read from the fitted curve at half-maximal effect.
The target of assay [16] is Androgen receptor (Homo sapiens) (UniProt P10275). The experiment in a line: qHTS assay to identify small molecule antagonists of the androgen receptor (AR) signaling pathway (AID 743035; active = well fitted inhibition curve with a large enough effect in the signal ratio in the repeat runs, not every such curve was filed as active; the % refers to the signal ratio; also: potency is read from the fitted curve at half-maximal effect). In short, it runs like this:
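HEK293 cells stably carrying UAS-beta-lactamase reporter, 2,000/well, given compounds plus R1881 agonist and incubated 16 h at 37C. LiveBLAzer B/G FRET substrate then added for 2 h at room temperature before fluorescence reading.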

For assay [17] the target is unchanged. The experiment in a line: qHTS assay to identify small molecule agonists of the androgen receptor (AR) signaling pathway using the MDA cell line (AID 743040; also: % is scaled to controls: 0 for no effect and ±100 for the full control effect; nearly all actives have a fitted effect of over 20% in size). The note with it: MDA-kb2 AR-luc cells, MMTV luciferase, 16 h, stronger effect = higher value. In short, it runs like this:
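MDA-kb2 breast carcinoma cells carrying MMTV-luciferase (responsive to AR and GR), plated 5 h then treated 16 h with compounds at 37C, 0% CO2. Read-out was ONE-Glo luminescence after 30 min at room temperature.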

Assay [18] has the same target. Kind of assay: qHTS assay to identify small molecule antagonists of the androgen receptor (AR) signaling pathway using the MDA cell line (AID 743042; also: nearly all actives have a fitted effect of over 55% in size; also: potency is read from the fitted curve at half-maximal effect). In short, it runs like this:
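MDA-kb2 breast carcinoma cells carrying MMTV-luciferase (AR/GR responsive) were co-treated with compounds and the agonist R1881 for 16 h at 37C. Inhibition read as ONE-Glo luminescence; CellTiter-Fluor fluorescence measured in parallel for cytotoxicity.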

A short description of assay [19]: qHTS assay to identify small molecule antagonists of the thyroid receptor (TR) signaling pathway (AID 743065). Also: nearly all actives have a fitted effect of over 55% in size. Also: potency is read from the fitted curve at half-maximal effect. In short, it runs like this:
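GH3.TRE-Luc rat pituitary cells (two TREs driving luciferase) were dosed with compound, then stimulated with 1 nM T3 (final) for 23.5 h at 37 C. ONE-Glo luminescence was the read-out, with CellTiter-Fluor fluorescence as the cytotoxicity counter-screen.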

Assay [20] addresses Androgen receptor (Homo sapiens) (UniProt P10275). The experiment in a line: qHTS assay to identify small molecule agonists of the androgen receptor (AR) signaling pathway (AID 743036; active = well fitted activation curve with a large enough effect in the signal ratio in the repeat runs, with a control signal flat, not every such curve was filed as active; the % refers to the signal ratio; also: % is scaled to controls: 0 for no effect and ±100 for the full control effect). In short, it runs like this: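 HEK293 cells stably carrying a UAS-driven beta-lactamase reporter (GeneBLAzer AR-UAS-bla-GripTite) were plated at 2,000 cells/well, rested 4 h at 37C, then exposed to compounds in DMSO for 16 h. LiveBLAzer B/G FRET substrate was added for 2 h at room temperature; fluorescence read.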

Several values for one entry are separate records, joined by “and”; a condition that tells them apart may be missing. Equal values may be shown once. Results filed as inconclusive are left out. A structure can be active in one record and inactive in another. Activity calls are given as the source filed them. Unless noted, calls follow the shape of the dose curve; as a rule, active = well fitted curve in the direction sought with a large enough effect in the repeat runs; inconclusive = weak or mixed curves; inactive = no such curve, though single readings can be large; an effect the other way counts as inactive or inconclusive.

Sequence of Androgen receptor (Homo sapiens) (P10275 whole entry, looked up): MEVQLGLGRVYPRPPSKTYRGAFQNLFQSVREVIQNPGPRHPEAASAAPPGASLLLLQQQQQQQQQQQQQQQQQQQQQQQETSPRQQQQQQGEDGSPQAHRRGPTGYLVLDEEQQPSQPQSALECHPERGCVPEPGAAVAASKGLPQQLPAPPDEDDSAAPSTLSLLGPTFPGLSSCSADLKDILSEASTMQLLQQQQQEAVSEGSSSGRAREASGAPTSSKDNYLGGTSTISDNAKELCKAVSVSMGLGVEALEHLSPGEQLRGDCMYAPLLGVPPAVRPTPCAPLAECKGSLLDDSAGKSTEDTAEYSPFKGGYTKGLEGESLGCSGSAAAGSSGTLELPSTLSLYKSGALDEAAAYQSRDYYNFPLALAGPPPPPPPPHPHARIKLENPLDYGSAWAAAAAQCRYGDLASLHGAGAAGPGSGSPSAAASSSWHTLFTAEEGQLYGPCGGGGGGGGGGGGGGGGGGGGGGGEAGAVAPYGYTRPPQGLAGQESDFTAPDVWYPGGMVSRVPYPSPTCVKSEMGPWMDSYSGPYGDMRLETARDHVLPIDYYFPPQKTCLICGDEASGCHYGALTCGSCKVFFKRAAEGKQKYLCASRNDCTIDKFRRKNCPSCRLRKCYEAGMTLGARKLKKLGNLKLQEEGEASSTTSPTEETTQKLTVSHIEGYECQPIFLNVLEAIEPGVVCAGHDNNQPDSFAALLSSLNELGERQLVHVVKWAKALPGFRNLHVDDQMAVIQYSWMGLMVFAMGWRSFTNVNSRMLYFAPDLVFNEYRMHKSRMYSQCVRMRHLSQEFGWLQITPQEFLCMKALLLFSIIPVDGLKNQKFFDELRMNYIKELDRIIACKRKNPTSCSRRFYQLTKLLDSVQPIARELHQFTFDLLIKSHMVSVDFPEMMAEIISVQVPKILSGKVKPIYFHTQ
Sequence of Estrogen receptor (Homo sapiens) (P03372 whole entry, looked up): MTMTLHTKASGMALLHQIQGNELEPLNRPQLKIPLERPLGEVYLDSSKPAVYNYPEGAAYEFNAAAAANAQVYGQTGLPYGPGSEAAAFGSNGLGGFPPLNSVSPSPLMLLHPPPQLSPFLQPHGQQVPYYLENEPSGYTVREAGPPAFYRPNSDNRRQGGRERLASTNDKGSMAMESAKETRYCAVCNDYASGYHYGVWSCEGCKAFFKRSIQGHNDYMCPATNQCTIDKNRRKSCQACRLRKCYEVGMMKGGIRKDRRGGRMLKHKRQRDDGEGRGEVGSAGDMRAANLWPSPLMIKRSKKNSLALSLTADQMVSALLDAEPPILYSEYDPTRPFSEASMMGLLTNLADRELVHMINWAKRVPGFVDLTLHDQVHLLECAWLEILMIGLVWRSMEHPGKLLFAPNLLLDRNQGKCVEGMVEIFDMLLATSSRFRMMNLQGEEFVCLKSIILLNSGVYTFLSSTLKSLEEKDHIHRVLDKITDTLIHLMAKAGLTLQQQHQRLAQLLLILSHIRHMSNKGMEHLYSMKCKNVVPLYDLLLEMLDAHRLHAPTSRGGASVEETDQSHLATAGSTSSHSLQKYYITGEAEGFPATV
Sequence of Aromatase (Homo sapiens) (P11511 whole entry, looked up): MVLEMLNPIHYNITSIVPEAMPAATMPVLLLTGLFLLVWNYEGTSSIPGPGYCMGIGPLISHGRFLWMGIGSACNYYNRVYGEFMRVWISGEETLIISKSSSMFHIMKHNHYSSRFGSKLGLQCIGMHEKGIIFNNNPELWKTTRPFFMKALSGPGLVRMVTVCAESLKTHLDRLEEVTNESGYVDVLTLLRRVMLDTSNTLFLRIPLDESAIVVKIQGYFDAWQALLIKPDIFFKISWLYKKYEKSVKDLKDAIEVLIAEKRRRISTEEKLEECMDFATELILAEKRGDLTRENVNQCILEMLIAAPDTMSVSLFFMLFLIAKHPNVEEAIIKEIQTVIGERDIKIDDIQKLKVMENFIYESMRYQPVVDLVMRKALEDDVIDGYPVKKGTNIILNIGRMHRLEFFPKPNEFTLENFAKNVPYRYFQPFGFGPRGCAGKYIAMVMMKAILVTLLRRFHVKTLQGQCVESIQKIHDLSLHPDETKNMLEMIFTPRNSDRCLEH

With `c1ccc2c(c1)Nc1ccccc1S2`, the Potency result in [1], in assay [3], in [4], in assay [5], in [6] and in [7] was “inactive” in each case. Also, the Potency result in assay [8], in assay [9], in assay [11], in [12] and in assay [13] was “inactive” each time. Moreover, the Potency in assay [2] is 40.9 µM (active); in [10], 26.6 µM (active) and 38.6 µM (active).

Regarding `Oc1ccc(Cl)cc1Cc1ccccc1`, the Potency is 21.1 µM (active) and 6.19 µM (active) in assay [14]; 26.6 µM (active) and 54.5 µM (active) and 21.3 µM (active) in [15]; 29.8 µM (active) and 48.6 µM (active) and 16.5 µM (active) in assay [2]; “inactive and 38.9 µM (active) and 39.4 µM (active)” in [3]; 19.5 µM (active) in assay [16]; “inactive and 54.5 µM (active)” in [18]. For the same molecule, the Potency in assay [5] is 48.6 µM (active) and 36.7 µM (active); in [19], 54.5 µM (active) and 43.3 µM (active); in assay [8], “inactive and 49 µM (active) and 12.4 µM (active)”; in assay [13], 27.3 µM (active) and 30.9 µM (active). Further, the activity change in assay [17] (at 70.3 µM (top of the series)) was -0.884% (inactive) and -9.7% (inactive); in [17] (at 95 µM (top of the series)) it was -7.19% (inactive). Besides, the Potency entry in assay [4], in [6] and in assay [12] was “inactive” each time.

Consider `Nc1ncn[nH]1`, for which the Potency result in assay [1], in assay [14], in [15], in assay [2], in assay [3] and in [5] was “inactive” throughout. For the same molecule, the Potency result in assay [6], in assay [8], in [12] and in [13] was “inactive” throughout.

Consider `N#Cc1cccnc1`, for which the Potency result in [1], in assay [14], in [15], in assay [2], in assay [3] and in assay [5] was “inactive” each time. The Potency entry in [19], in [6], in assay [7], in [8], in assay [9] and in assay [10] was “inactive” in each case. Moreover, the Potency entry in assay [11], in [12] and in [13] was “inactive” in each case.

As for `N#CCCCCC#N`, the Potency result in assay [1], in assay [14], in [15], in assay [2], in assay [3] and in [4] was “inactive” throughout. The Potency entry in assay [19], in assay [6], in assay [8], in [12] and in [13] was “inactive” in each case.

On to `CCC(=O)Nc1ccc(Cl)c(Cl)c1`, for which the Potency entry in assay [14], in assay [15], in assay [2], in assay [3], in assay [20] and in assay [4] was “inactive” each time. In addition, the Potency result in assay [5], in [6], in [8], in assay [12] and in [13] was “inactive” each time. Besides, the Potency in [16] is 22.3 µM (active) and 24.5 µM (active); in [18] it was 48.6 µM (active); in assay [19], 49.5 µM (active). The values for the activity change in assay [17] (at 70.3 µM (top of the series)) and in assay [17] (at 95 µM (top of the series)) were -3.69% (inactive) and -4.49% (inactive), respectively.

Turning to `C=C(C)C#N`, the Potency entry in assay [1], in assay [14], in assay [15], in assay [2], in assay [3] and in [5] was “inactive” in each case. For the same molecule, the Potency entry in [6], in [7], in assay [8], in assay [9], in assay [10] and in assay [11] was “inactive” each time. Further, the Potency result in [12] and in assay [13] was “inactive” throughout.

With `Nc1ccc([N+](=O)[O-])cc1N`, the Potency entry in [1], in [3], in [6] and in [13] was “inactive” each time. In addition, the Potency was 27.3 µM (active) in assay [14]; 43.2 µM (active) and inactive in [15]; 13.7 µM (active) and 19.3 µM (active) in [2]; 24.3 µM (active) and 43.3 µM (active) in assay [5]; 48.5 µM (active) and 48.6 µM (active) in [19].

As for `Cc1cc(Cl)ccc1N=CN(C)C`, the Potency entry in assay [1], in assay [14], in assay [15], in [2], in assay [3] and in [4] was “inactive” in each case. The Potency result in assay [5], in [8], in assay [12] and in [13] was “inactive” throughout.

Consider `CCC/C=N/O`, for which the Potency result in [1], in [14], in assay [15], in assay [2], in assay [3] and in assay [5] was “inactive” each time. The Potency result in assay [19], in assay [6], in assay [7], in assay [8], in assay [9] and in [10] was “inactive” each time. The Potency result in assay [11], in assay [12] and in assay [13] was “inactive” in each case.

In the case of `CCCCCCCC[N+](C)(CCCCCCCC)CCCCCCCC`, the Potency in assay [1] was 13.8 µM (active) and 5.5 µM (active) and 11 µM (active); in [14], 768 nM (active) and 433 nM (active) and 306 nM (active); in assay [15] it was 433 nM (active) and 686 nM (active); in assay [2] it was 610 nM (active) and 273 nM (active) and 386 nM (active); in assay [3], 3.46 µM (active) and 872 nM (active) and 3.47 µM (active); in assay [5], “inactive and 2.44 µM (active) and 6.11 µM (active)”. For the same molecule, the Potency was 1.37 µM (active) and 2.73 µM (active) in assay [19]; 7.75 µM (active) and 27.6 µM (active) and 8.71 µM (active) in assay [8]; “inactive and 13.7 µM (active) and 27.3 µM (active)” in [12]; 15.3 µM (active) and 3.44 µM (active) and 15.4 µM (active) in assay [13]. For the same molecule, the Potency result in [6] is “inactive”.

Regarding `Clc1ccc(C(Cl)(Cl)Cl)cc1`, the Potency result in [1], in assay [14], in [15], in assay [2], in assay [3] and in assay [5] was “inactive” throughout. Further, the Potency entry in [6], in assay [7], in assay [8], in assay [9], in assay [11] and in assay [12] was “inactive” in each case. For the same molecule, the Potency result in [13] is “inactive”. Besides, in assay [10], the Potency result is “inactive and 30.6 µM (active)”.

Turning to `O=C1Nc2ccc(Cl)cc2C(c2ccccc2)=NC1O` (centres undefined), the Potency result in assay [1], in assay [3], in assay [5], in assay [6], in [8] and in assay [12] was “inactive” in each case. In addition, the Potency entry in [13] is “inactive”.

Consider `NN=C(N)N`, for which the Potency entry in assay [1], in assay [14], in assay [2], in [3], in assay [5] and in assay [6] was “inactive” in each case. Also, the Potency result in assay [8], in assay [12] and in [13] was “inactive” throughout.
